Measured values reported in the supplement of paper PMC10338343.
± gives the standard deviation.

Key:
[1] = system: MILI (PIWIL2) piRISC loaded with L1MC piRNA (26 nt); test: pre-steady-state target cleavage rate (min^-1); guide: L1MC piRNA 5'p-UAACUAAAUACUAUGCAAGCUGUAGG; higher = faster piRNA-guided slicing of the target
How it was run: (§1)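 The pre-steady-state cleavage rate was obtained by Cleave-'n-Seq with a burst-and-steady-state fit. A transcribed, DNA-blocked target RNA library (0.1 nM) was mixed with 1 nM active affinity-purified piRISC carrying one synthetic guide, with or without 500 nM GTSF1 partner protein, in HEPES–potassium acetate buffer at 33 °C for 0–8 or 0–960 min. Uncleaved targets were sequenced and normalised to depth and to weakly complementary targets, with three trials pooled and k3 capped at 0.0001 min^-1.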

[2] = system: EfPiwi piRISC loaded with L1MC piRNA (26 nt); test: pre-steady-state target cleavage rate (min^-1); auxiliary factor: 500 nM Ephydatia muelleri Gtsf1; guide: L1MC piRNA 5'p-UAACUAAAUACUAUGCAAGCUGUAGG; MIWI and MILI are mouse PIWI proteins and EfPiwi is from a freshwater sponge; tags in brackets are library labels; higher = faster piRNA-guided slicing of the target
How it was run: as §1

[3] = auxiliary factor: 500 nM mouse GTSF1
[4] = auxiliary factor: none (no GTSF1)

| Sequence | pre-steady-state target cleavage rate [1, 3] | pre-steady-state target cleavage rate [1, 4] | pre-steady-state target cleavage rate [2] |
| --- | --- | --- | --- |
| UCCUGGAUCUCCUUGCAUAGUAUUUAGUUA | 0.226 ± 0.014 | 0.00588 ± 0.0018 | 0.0227 ± 0.0066 |
| UCCUGGAACAGCUUGCAUAGUAAAUAGUUA | 0.153 ± 0.021 | 0.0034 ± 0.0027 | 0.00589 ± 0.0023 |
| UCCUGGAUGUGCUUGCAUAGUGUUUAGUUA | 0.0653 ± 0.013 | 0.00396 ± 0.0032 | 0.0123 ± 0.0051 |
| UCCUCCAACAGCUUGCUUAGUAUUUAGUUA | 0.262 ± 0.017 | 0.0066 ± 0.0021 | 0.0148 ± 0.0053 |
| UCCUGGAUCAGCUUGCAUAGUAUUUAGUUU [g2:g22:cont:t1U] | 0.357 ± 0.019 | 0.0189 ± 0.0043 | 0.121 ± 0.025 |
| UCCUGGAUGAGCUUGCAUAGUAAUUAGUUA | 0.184 ± 0.018 | 0.00598 ± 0.0024 | 0.0154 ± 0.0044 |
| UCCUGGUACAGCUUGCAUAGUAUUUGGUUA | 0.205 ± 0.033 | 0.0142 ± 0.0043 | 0.00525 ± 0.002 |
| UCCUGCUACAGGAUGCAUAGUAUUUAGUUA | 0.271 ± 0.0083 | 0.00941 ± 0.0024 | 0.0191 ± 0.0043 |
| UCCUGGUACAGCUUAGCAUAGUAUUUAGUUA | 0.296 ± 0.018 | 0.0164 ± 0.0045 | 0.0188 ± 0.0058 |
| UCCUCGAUCAGCUUGCAUAGUAUUUAGUUA | 0.316 ± 0.017 | 0.0102 ± 0.0027 | 0.121 ± 0.023 |
| UCCUGGAUGAGCUUAGCAUAGUAUUUAGUUA | 0.217 ± 0.016 | 0.0041 ± 0.0027 | 0.0344 ± 0.0086 |
| UCCUGGUACAGCUUGCAUAGUAUGUUAGUUA | 0.184 ± 0.03 | 0.00462 ± 0.0027 | 0.00488 ± 0.0028 |
| UCCUGGAUCAGCUAGCAUACUAUUUAGUUA | 0.0859 ± 0.012 | 0.00444 ± 0.0019 | 0.00342 ± 0.0018 |
| UCCUGGAACAGGUUGCAUAGUAUUAAGUUA | 0.213 ± 0.023 | 0.00415 ± 0.0022 | 0.00329 ± 0.0021 |
| UCCUCCUACGCUUGCAUAGUAUUUAGUUA | 0.301 ± 0.013 | 0.0071 ± 0.0018 | 0.0821 ± 0.021 |
| UCCUGGUACAGCUAGCAAAGUAUUUAGUUA | 0.102 ± 0.013 | 0.0127 ± 0.0033 | 0.00688 ± 0.0029 |
| UCCUGCUACACCAUGCAUAGUAUUUAGUUA | 0.223 ± 0.015 | 0.00794 ± 0.0027 | 0.00582 ± 0.003 |
| UCCUCCUACAGCUUUCAUAGUAUUUAGUUA | 0.213 ± 0.017 | 0.00664 ± 0.002 | 0.00691 ± 0.0022 |
| UCCUGCUACAGCUUGCAUAGUAUUUAGUCA | 0.202 ± 0.033 | 0.00397 ± 0.0022 | 0.00386 ± 0.0017 |
